Numbering of substitutions follows the chain as printed.
Legend:
Experiment in all cases: yeast three-hybrid, YBZ-1, SC-Leu-His + 0.5 mM 3-AT, 4 days
Conditions in all cases: tags: N-Gal4 AD-HA kept; label: inside an RPR1-promoter hybrid RNA with tandem MS2 sites; ssRNA
PUM1 PUF domain R1-RAN = PUM1 PUF domain R1-RAN (Homo sapiens, UniProt Q14671 828-1176, S863R;R864A;Q867N)
How it was run: (§1)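 The interaction score is the logarithmic change in variant frequency from input to selection. It uses log2, with a pseudocount of 1 for absent variants, and frequencies came from PCR-amplified, Illumina-sequenced repeat regions. The libraries were Pumilio-1 PUF domains randomized at the three base-contacting residues per repeat, co-expressed with matching RNA elements in strain YBZ-1 (LexA–MS2 coat fusion, HIS3 reporter). Plating lasted four days on SC-Leu (input) or SC-Leu-His + 0.5 mM 3-AT (selection).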

PUM1 PUF domain R5-KAM = PUM1 PUF domain R5-KAM (Homo sapiens, UniProt Q14671 828-1176, C1007K;R1008A;Q1011M)
How it was run: as §1

PUM1 PUF domain R5-WHL = PUM1 PUF domain R5-WHL (Homo sapiens, UniProt Q14671 828-1176, C1007W;R1008H;Q1011L)
How it was run: as §1

PUM1 PUF domain R8-PHR = PUM1 PUF domain R8-PHR (Homo sapiens, UniProt Q14671 828-1176, N1122P;Y1123H;Q1126R)
How it was run: as §1

PUM1 PUF domain R3-GPY = PUM1 PUF domain R3-GPY (Homo sapiens, UniProt Q14671 828-1176, C935G;R936P;Q939Y)
How it was run: as §1

PUM1 PUF domain R6-SWV = molecular target: T1, PUM1 PUF domain R6-SWV (Homo sapiens, UniProt Q14671 828-1176, N1043S;Y1044W;Q1047V)
T1 sequence: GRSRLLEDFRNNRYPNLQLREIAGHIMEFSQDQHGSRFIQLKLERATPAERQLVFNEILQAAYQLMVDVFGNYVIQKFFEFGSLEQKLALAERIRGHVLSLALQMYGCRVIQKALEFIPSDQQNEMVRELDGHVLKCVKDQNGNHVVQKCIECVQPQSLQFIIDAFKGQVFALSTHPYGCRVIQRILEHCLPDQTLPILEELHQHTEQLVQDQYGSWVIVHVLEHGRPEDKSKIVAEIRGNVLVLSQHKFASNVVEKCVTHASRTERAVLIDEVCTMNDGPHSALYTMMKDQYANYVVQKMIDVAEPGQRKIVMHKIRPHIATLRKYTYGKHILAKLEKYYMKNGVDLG
How it was run: as §1

PUM1 PUF domain R6-WWS = molecular target: T2, PUM1 PUF domain R6-WWS (Homo sapiens, UniProt Q14671 828-1176, N1043W;Y1044W;Q1047S)
T2 sequence: T1 sequence with S216W, V220S
How it was run: as §1

PUM1 PUF domain R6-MWG = molecular target: T3, PUM1 PUF domain R6-MWG (Homo sapiens, UniProt Q14671 828-1176, N1043M;Y1044W;Q1047G)
T3 sequence: T1 sequence with S216M, V220G
How it was run: as §1

PUM1 PUF domain R4-CRL = PUM1 PUF domain R4-CRL (Homo sapiens, UniProt Q14671 828-1176, N971C;H972R;Q975L)
How it was run: as §1

PUM1 PUF domain R5-GRW = PUM1 PUF domain R5-GRW (Homo sapiens, UniProt Q14671 828-1176, C1007G;Q1011W)
How it was run: as §1

PUM1 PUF domain R6-LWA = molecular target: T4, PUM1 PUF domain R6-LWA (Homo sapiens, UniProt Q14671 828-1176, N1043L;Y1044W;Q1047A)
T4 sequence: T1 sequence with S216L, V220A
How it was run: as §1

PUM1 PUF domain R3-MCV = PUM1 PUF domain R3-MCV (Homo sapiens, UniProt Q14671 828-1176, C935M;R936C;Q939V)
How it was run: as §1

PUM1 PUF domain R2-LLY = PUM1 PUF domain R2-LLY (Homo sapiens, UniProt Q14671 828-1176, N899L;Y900L;Q903Y)
How it was run: as §1

PUM1 PUF domain R1-KGE = PUM1 PUF domain R1-KGE (Homo sapiens, UniProt Q14671 828-1176, S863K;R864G;Q867E)
How it was run: as §1

PUM1 PUF domain R3-SKL = PUM1 PUF domain R3-SKL (Homo sapiens, UniProt Q14671 828-1176, C935S;R936K;Q939L)
How it was run: as §1

PUM1 PUF domain R3-VRK = PUM1 PUF domain R3-VRK (Homo sapiens, UniProt Q14671 828-1176, C935V;Q939K)
How it was run: as §1

## GGCUAGAACUAGUGGAUCCCCCGGCGCCCGGCGGCUCGAGCCCGGGUAAGUGUAAAUCGUCUGCAUGCCGCCGGGCGCCAUGCCUGCAGGUCGACUCUAGAAAACAUG
PUM1 PUF domain R1-RAN
  binding signal: 3.89 log2 enrichment (interaction score)

## GGCUAGAACUAGUGGAUCCCCCGGCGCCCGGCGGCUCGAGCCCGGGUAAGUGUCAAUAGUCUGCAUGCCGCCGGGCGCCAUGCCUGCAGGUCGACUCUAGAAAACAUG
PUM1 PUF domain R5-KAM
  binding signal: 3.82 log2 enrichment (interaction score)
PUM1 PUF domain R5-WHL
  binding signal: 2.9 log2 enrichment (interaction score)

## GGCUAGAACUAGUGGAUCCCCCGGCGCCCGGCGGCUCGAGCCCGGGUAAGUGUAAAUAGUCUGCAUGCCGCCGGGCGCCAUGCCUGCAGGUCGACUCUAGAAAACAUG
PUM1 PUF domain R8-PHR
  binding signal: 4.34 log2 enrichment (interaction score)
PUM1 PUF domain R3-GPY
  binding signal: 6.77 log2 enrichment (interaction score)
PUM1 PUF domain R6-SWV
  binding signal: 1.05 log2 enrichment (interaction score)
PUM1 PUF domain R6-WWS
  binding signal: 3.36 log2 enrichment (interaction score)
PUM1 PUF domain R6-MWG
  binding signal: 3.83 log2 enrichment (interaction score)
PUM1 PUF domain R4-CRL
  binding signal: 5.64 log2 enrichment (interaction score)
PUM1 PUF domain R5-GRW
  binding signal: 2.31 log2 enrichment (interaction score)
PUM1 PUF domain R6-LWA
  binding signal: 4.92 log2 enrichment (interaction score)

## GGCUAGAACUAGUGGAUCCCCCGGCGCCCGGCGGCUCGAGCCCGGGUAAGUGUGAAUAGUCUGCAUGCCGCCGGGCGCCAUGCCUGCAGGUCGACUCUAGAAAACAUG
PUM1 PUF domain R5-WHL
  binding signal: 7.53 log2 enrichment (interaction score)

## GGCUAGAACUAGUGGAUCCCCCGGCGCCCGGCGGCUCGAGCCCGGGUAAGUGUAAGUAGUCUGCAUGCCGCCGGGCGCCAUGCCUGCAGGUCGACUCUAGAAAACAUG
PUM1 PUF domain R3-MCV
  binding signal: 2.64 log2 enrichment (interaction score)

## GGCUAGAACUAGUGGAUCCCCCGGCGCCCGGCGGCUCGAGCCCGGGUAAGUGUAAAGAGUCUGCAUGCCGCCGGGCGCCAUGCCUGCAGGUCGACUCUAGAAAACAUG
PUM1 PUF domain R2-LLY
  binding signal: 2.22 log2 enrichment (interaction score)

## GGCUAGAACUAGUGGAUCCCCCGGCGCCCGGCGGCUCGAGCCCGGGUAAGUGUAAAUUGUCUGCAUGCCGCCGGGCGCCAUGCCUGCAGGUCGACUCUAGAAAACAUG
PUM1 PUF domain R1-KGE
  binding signal: 4.18 log2 enrichment (interaction score)
PUM1 PUF domain R1-RAN
  binding signal: 3.21 log2 enrichment (interaction score)

## GGCUAGAACUAGUGGAUCCCCCGGCGCCCGGCGGCUCGAGCCCGGGUAAGUGUAAUUAGUCUGCAUGCCGCCGGGCGCCAUGCCUGCAGGUCGACUCUAGAAAACAUG
PUM1 PUF domain R3-SKL
  binding signal: 2.84 log2 enrichment (interaction score)
PUM1 PUF domain R3-VRK
  binding signal: 3.28 log2 enrichment (interaction score)
PUM1 PUF domain R3-MCV
  binding signal: 1.41 log2 enrichment (interaction score)

— article PMC8384837, “Expanding the binding specificity for RNA recognition by a PUF domain”
